# Test results from PubChem BioAssay.
# Several values for one entry are separate records, joined by “and”; a condition that tells them apart may be missing. Equal values may be shown once. Activity calls are given as the source filed them. Unless noted, no rule for the calls is given here.
# Columns and labels:
# [1] = compound effects on lung adenocarcinoma cell viability – A549, calcein-AM fluorescence, 48 h, basal, profiling panel (AID 1162); details: higher = more signal; also: test concentration not given here
# [2] = compound effects on differentiated 3T3-L1 adipocyte viability – cell-based, 3T3-L1 adipocytes, calcein-AM fluorescence, 48 h, basal, profiling panel (AID 1163); details: 3T3-L1 adipocytes viability, higher = more signal; also: test concentration not given here
# [3] = compound effects on hepatocellular carcinoma cell viability – HepG2, calcein-AM fluorescence, 48 h, basal, profiling panel (AID 1164); details: higher = more signal; also: test concentration not given here
# [4] = compound effects on multiple myeloma cell viability – MM1S, calcein-AM fluorescence, 48 h, basal, profiling panel (AID 1165); details: higher = more signal;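 also: viability of MM1S multiple myeloma cells under basal unstimulated conditions; test concentration not given here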
# [5] = calcein-AM signal in unstimulated myeloma cells – cell-based, calcein-AM fluorescence, 48 h, PK04 Diversity Set, profiling panel (AID 1166); details: RPMI8226 myeloma viability, higher = more signal;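 also: cells grown under basal conditions without added stimulus; test concentration not given here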
# [6] = JC-1 mitochondrial signal, unstimulated HepG2 cells – cell-based, JC-1 fluorescence, 24 h, 100 nL compound, profiling panel (AID 1167); details: HepG2 mitochondrial potential, higher = more signal; also: test concentration not given here
# [7] = JC-1 mitochondrial signal, unstimulated adipocytes – cell-based, JC-1 fluorescence, 3T3-L1 adipocytes, 24 h, 100 nL compound, profiling panel (AID 1168); details: JC-1 mitochondrial fluorescence, higher = more signal, called active from +8 up or from −8 down; also: test concentration not given here
# [8] = JC-1 mitochondrial signal, unstimulated myeloma cells – cell-based, JC-1 fluorescence, RPMI8226, 24 h, 100 nL compound, profiling panel (AID 1169); details: JC-1 mitochondrial potential fluorescence, higher = more signal; also: test concentration not given here
# [9] = JC-1 mitochondrial signal, unstimulated MM1S myeloma – cell-based, JC-1 fluorescence, 24 h, 100 nL compound, profiling panel (AID 1170); details: MM1S mitochondrial potential, higher = more signal; also: test concentration not given here
# [10] = resazurin metabolic signal in A549 cells – cell-based, resazurin fluorescence, 24 h, PK04 Diversity Set, profiling panel (AID 1171); details: A549 viability, higher = more signal, called active from +8 up or from −8 down; also: test concentration not given here
# [11] = resazurin metabolic signal in HepG2 cells – cell-based, resazurin fluorescence, 24 h, PK04 Diversity Set, profiling panel (AID 1172); details: HepG2 viability, higher = more signal; also: test concentration not given here
# [12] = budding yeast growth changes without added modifier – OD600, strain BY4716, 24 h, basal condition, primary screen (AID 1173); details: S. cerevisiae BY4716 growth, OD600, 24 h; higher = more signal, called active from +8 up or from −8 down
# [13] = viability profiling in MM1S myeloma cells – cell-based, resazurin fluorescence, basal, 24 h, PK04 Diversity Set, profiling panel (AID 1174); details: higher = more signal, called active from +8 up or from −8 down; also: test concentration not given here
# [14] = target: Dihydroorotate dehydrogenase (quinone), mitochondrial (Plasmodium falciparum (isolate 3D7)) (UniProt Q08210); assay: inhibition of P. falciparum DHODH – biochemical, C-terminal His tag, absorbance 600 nm, primary screen (AID 1175); details: PfDHODH enzyme, DCIP absorbance 600 nm; higher = more signal, called active from +8 up or from −8 down;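 also: recombinant parasite enzyme with a five histidine tag at its C terminus; test concentration not given here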
# [15] = inhibition of PAO1 biofilm formation – strain PAO1, LB-PBS medium, absorbance 600 nm, primary screen (AID 1176); also: test concentration not given here; details: P. aeruginosa PAO1 growth/biofilm, A600, 12 h; higher = more signal
# [16] = growth modulation of vineyard yeast isolate – strain RM11-1a, OD600, basal, 24 h, primary screen (AID 1177);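 also: cultures grown under basal conditions with no added stressor; test concentration not given here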; details: S. cerevisiae RM11-1a growth, OD600, 24 h; higher = more signal, called active from +8 up or from −8 down
# [17] = growth of efflux-deficient E. coli DRC39 – strain DRC39, OD650, 24 h, E. coli filamentation inducers, primary screen (AID 1178);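 also: growth measured as culture turbidity by optical density at 650 nm; test concentration not given here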; details: E. coli DRC39 acrAB, higher = more signal, called active from +8 up or from −8 down
# [18] = growth of efflux-deficient E. coli DRC39 – strain DRC39, OD650, 48 h, E. coli filamentation inducers, primary screen (AID 1179);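 also: screen aims at cell division blockers that make cells filament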; details: E. coli DRC39 delta-acrAB growth, higher = more signal, called active from +8 up or from −8 down
# [19] = viability profiling in RPMI8226 myeloma cells – cell-based, resazurin fluorescence, basal, 24 h, PK04 Diversity Set, profiling panel (AID 1180); details: higher = more signal;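 also: RPMI8826 multiple myeloma cell line at 5000 cells per well; test concentration not given here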
# [20] = target: E3 ubiquitin-protein ligase XIAP (Homo sapiens) (UniProt P98170); assay: small molecules binding XIAP protein – biophysical, small-molecule microarray, fluorescence 635 nm, primary screen (AID 1181); details: higher = more signal;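 also: score merges 667 nm emission and signal to noise over triplicate slides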
# Sequence of E3 ubiquitin-protein ligase XIAP (Homo sapiens) (P98170 whole entry, looked up): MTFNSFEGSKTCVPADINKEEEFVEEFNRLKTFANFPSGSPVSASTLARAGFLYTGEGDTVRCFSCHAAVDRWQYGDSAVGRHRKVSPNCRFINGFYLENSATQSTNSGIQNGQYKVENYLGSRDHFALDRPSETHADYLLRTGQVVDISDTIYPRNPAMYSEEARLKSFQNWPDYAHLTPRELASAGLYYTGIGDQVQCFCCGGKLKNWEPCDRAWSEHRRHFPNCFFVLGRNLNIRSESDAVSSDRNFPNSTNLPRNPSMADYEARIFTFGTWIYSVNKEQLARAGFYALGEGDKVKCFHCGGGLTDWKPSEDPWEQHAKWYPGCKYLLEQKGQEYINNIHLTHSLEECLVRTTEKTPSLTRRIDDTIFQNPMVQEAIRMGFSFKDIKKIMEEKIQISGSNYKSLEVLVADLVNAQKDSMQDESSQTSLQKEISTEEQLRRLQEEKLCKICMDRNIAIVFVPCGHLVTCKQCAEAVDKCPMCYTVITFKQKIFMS
# Sequence of Dihydroorotate dehydrogenase (quinone), mitochondrial (Plasmodium falciparum (isolate 3D7)) (Q08210 whole entry, looked up): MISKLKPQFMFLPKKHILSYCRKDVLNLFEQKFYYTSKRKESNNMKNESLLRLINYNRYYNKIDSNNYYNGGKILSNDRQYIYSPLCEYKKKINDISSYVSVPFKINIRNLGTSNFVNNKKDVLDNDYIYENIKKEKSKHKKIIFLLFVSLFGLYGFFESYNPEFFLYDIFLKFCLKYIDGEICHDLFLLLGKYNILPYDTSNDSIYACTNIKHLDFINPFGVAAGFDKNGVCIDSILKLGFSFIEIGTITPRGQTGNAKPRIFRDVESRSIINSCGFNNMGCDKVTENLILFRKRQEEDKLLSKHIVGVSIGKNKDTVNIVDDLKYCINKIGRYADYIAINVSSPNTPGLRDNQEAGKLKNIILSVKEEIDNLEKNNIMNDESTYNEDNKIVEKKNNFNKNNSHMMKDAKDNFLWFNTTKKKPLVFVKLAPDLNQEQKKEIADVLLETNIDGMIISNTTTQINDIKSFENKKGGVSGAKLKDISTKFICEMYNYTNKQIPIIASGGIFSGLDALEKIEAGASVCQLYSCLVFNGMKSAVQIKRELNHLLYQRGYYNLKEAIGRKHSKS
SMILES,z-score [1],z-score [2],z-score [3],z-score [4],z-score [5],z-score [6],z-score [7],z-score [8],z-score [9],z-score [10],z-score [11],z-score [12],z-score [13],composite z-score [14],z-score [15],z-score [16],z-score [17],z-score [18],z-score [19],composite z-score [20]
C=C[C@@H](C)[C@@H](O)c1ccc(OCCO)cc1,-0.61 and 0.227,0.513 and 0.464,-0.976 and 0.692,0.958 and -0.872,-0.754 and 0.96,0.299 and 1.09,-0.82 (inactive) and -0.165 (inactive),-0.0815 and 0.346,0.287 and -0.925,0.175 (inactive) and -0.652 (inactive),0.162 and 0.223,-3.96 (inactive) and -2.81 (inactive),-0.435 (inactive) and 0.286 (inactive),0.0788 (inactive) and -1.03 (inactive),0.331 (inactive) and 0.838 (inactive),0.909 (inactive) and 1.21 (inactive),1.12 (inactive) and 0.982 (inactive),0.795 (inactive) and 1.13 (inactive),-0.112 and 0.616,0.103 and -0.15
O=c1n(-c2ccccc2)c(=O)n2n1CC[C@@H]1C(=NOC[C@@H](O)COCc3ccco3)[C@H]3O[C@H]3[C@@H](O)[C@@H]12,-1.18 and 0.202,0.581 and -0.304,-0.0728 and -0.713,0.256 and -0.207,-0.246 and -0.624,-0.16 and -1.1,0.127 (inactive) and -1.22 (inactive),-0.135 and 0.0289,0.181 and -0.00804,-1.03 (inactive) and -0.872 (inactive),-0.618 and -0.581,-0.428 (inactive) and 0.804 (inactive),0.467 (inactive) and -0.453 (inactive),-2.79 (inactive) and 0.389 (inactive),0.413 (inactive) and -0.455 (inactive),-0.37 (inactive) and 0.962 (inactive),-0.417 (inactive) and 0.0343 (inactive),-0.802 (inactive) and -0.756 (inactive),0.0942 and -0.433,-0.0085 and -0.434
C=CCN(C(=O)C1N(C(C)(C)CO)C(=O)C2C(C(=O)O)C3C=CC21O3)c1ccc(OC)cc1 (stereo not given),0.396 and 0.242,0.682 and -0.0179,-0.394 and -0.112,0.925 and 0.494,0.463 and 0.475,0.414 and 0.332,0.688 (inactive) and 0.702 (inactive),0.9 and -0.286,0.646 and 0.841,0.377 (inactive) and 0.109 (inactive),0.489 and -0.143,-0.684 (inactive) and 0.362 (inactive),1.01 (inactive) and 0.128 (inactive),0.2 (inactive) and -2.13 (inactive),-0.786 (inactive),0.643 (inactive) and 1.4 (inactive),1.33 (inactive) and 0.347 (inactive),1.09 (inactive) and 0.546 (inactive),0.592 and -0.39,-0.0771 and -0.0663
CC(CO)N1C(=O)[C@@H]2C3C(=O)OCCC=C[C@H]3OC23C=CCN(CCN2CCOCC2)C(=O)[C@@H]13 (stereo not given in full),-0.438 and -0.439,-0.465 and 0.0431,-1.36 and -0.421,0.19 and 0.248,-0.174 and -0.382,-0.41 and -1.09,-0.189 (inactive) and -0.818 (inactive),-0.00565 and 0.13,-0.137 and -0.0991,-0.298 (inactive) and 0.141 (inactive),-0.437 and 0.303,0.401 (inactive) and 0.191 (inactive),-1.45 (inactive) and -0.517 (inactive),-1.07 (inactive) and -2.08 (inactive),0.0405 (inactive) and 0.0809 (inactive),0.819 (inactive) and -0.631 (inactive),-0.831 (inactive) and -0.259 (inactive),-0.839 (inactive) and -0.358 (inactive),-1.03 and -0.76,0.16 and 0.219
CCOC(=O)CCN1C(=O)[C@H]2[C@H]3[C@H](O)[C@H](O)CC(=NNC(=O)OCC)[C@@H]3CC[C@H]2C1=O,0.241,-0.0796,0.076,-0.847,-0.314,-0.566,-0.541 (inactive),0.209,-0.479,-0.453 (inactive),-0.346,-0.762 (inactive),-0.994 (inactive),-0.31 (inactive),-0.531 (inactive),-0.382 (inactive),0.202 (inactive),0.526 (inactive),-1.74,0.116
C=CCN(CCCC)C(=O)C1N(C(C)(C)CO)C(=O)C2C(C(=O)O)C3C=CC21O3 (stereo not given),-0.77 and -0.624,0.75 and 0.349,0.0674 and -0.857,1.09 and -0.12,-0.539 and 0.144,-0.553 and -0.548,-0.134 (inactive) and 0.142 (inactive),0.354 and 0.826,-0.283 and -0.384,0.289 (inactive) and -0.11 (inactive),0.043 and 0.688,0.709 (inactive) and -0.0821 (inactive),-0.0251 (inactive) and -0.847 (inactive),-1.46 (inactive) and 0.0326 (inactive),0.385 (inactive) and 0.0126 (inactive),-0.902 (inactive) and -1.02 (inactive),0.378 (inactive) and 0.096 (inactive),0.0298 (inactive) and -0.182 (inactive),-0.131 and -0.803,-0.162 and -0.195
C=CCN(C(=O)C(c1cccs1)N(C(=O)/C=C\C(=O)O)c1c(Cl)cccc1CO)c1ccc(OC)cc1 (stereo not given),1.15 and 1.21,0.111 and 0.112,0.24 and 0.365,1.51 and -0.996,0.844 and 0.57,0.601 and -1.19,0.418 (inactive) and 0.623 (inactive),-0.74 and -0.0886,1.4 and -0.173,0.747 (inactive) and -0.246 (inactive),0.154 and -2.56,-2.07 (inactive) and -1.37 (inactive),1.02 (inactive) and -0.0953 (inactive),-5.76 (inactive) and -2.28 (inactive),-0.18 (inactive),-0.736 (inactive) and 0.0288 (inactive),0.976 (inactive) and 0.515 (inactive),1.11 (inactive) and 0.57 (inactive),0.509 and -0.0282,0.0264 and -0.0795
CC(C)=NO[C@@H](C)c1cc(-c2c(C)cc(C)cc2C)no1,-0.846,0.38,-0.242,-0.309,-0.416,-0.182,0.478 (inactive),-0.328,-0.39,0.0477 (inactive),-0.18,-2.48 (inactive),0.672 (inactive),-2.98 (inactive),0.499 (inactive),-0.395 (inactive),-0.328 (inactive),-2.9 (inactive),0.0684,0.0251
CCCCN1CC=CC23O[C@@H]4C=CCCOC(=O)C4[C@H]2C(=O)N(C(C)CO)[C@@H]3C1=O (stereo not given in full),-0.301 and -0.336,-0.457 and -0.57,-0.469 and -0.612,1.07 and 0.893,-0.736 and -0.717,-0.494 and -0.753,-0.433 (inactive) and -0.828 (inactive),-0.129 and 0.0982,-0.686 and -0.347,0.237 (inactive) and -0.595 (inactive),0.169 and -0.388,-0.288 (inactive) and 1.12 (inactive),-0.201 (inactive) and -0.715 (inactive),-0.755 (inactive) and -2.42 (inactive),0.329 (inactive) and 0.137 (inactive),-0.891 (inactive) and 1.05 (inactive),0.0926 (inactive) and -0.474 (inactive),-0.25 (inactive) and -0.564 (inactive),-0.157 and -0.53,-0.0062 and 0.744
CCN1C(=O)[C@H]2[C@H]3[C@H](O)[C@H](O)CC(=NOC[C@@H](O)COCc4ccco4)[C@@H]3CC[C@H]2C1=O,0.107 and -0.737,-0.233 and 1.1,-0.417 and -0.814,0.0026 and 0.228,-1.35 and -1.38,-0.48 and -0.487,-0.844 (inactive) and -0.925 (inactive),0.0424 and 0.122,0.104 and 0.0266,-0.767 (inactive) and -1.14 (inactive),-0.113 and -1.03,1.31 (inactive) and 0.252 (inactive),-0.413 (inactive) and -0.696 (inactive),0.489 (inactive) and 0.529 (inactive),-0.601 (inactive) and -0.385 (inactive),0.567 (inactive) and 0.24 (inactive),-0.357 (inactive) and -1.05 (inactive),-0.463 (inactive) and -0.657 (inactive),-0.575 and -0.287,-0.0666 and -0.121
C=CC[C@@H](O)c1ccc(O)c2ccccc12,0.292 and 0.405,-0.0851 and -0.0172,0.23 and -0.354,-2.77 and -2.68,-3.06 and -4.28,-2.14 and -2.66,0.0544 (inactive) and -0.0565 (inactive),-0.887 and -0.994,-1.63 and -1.56,-0.308 (inactive) and -0.572 (inactive),0.202 and -0.349,-17.2 (active) and -17.3 (active),-2.06 (inactive) and -2.1 (inactive),-2.37 (inactive) and -3.1 (inactive),1 (inactive) and 1.33 (inactive),-0.508 (inactive) and 0.0761 (inactive),1.2 (inactive) and -0.0099 (inactive),0.635 (inactive) and -0.379 (inactive),-0.947 and -1.55,0.205 and 0.0537
C=CC[C@H](O)c1ccc(OCCO)cc1,-0.168 and -0.248,-0.219 and -0.258,-0.267 and 0.456,0.842 and -1.08,-0.252 and -0.209,-0.301 and -0.603,-0.315 (inactive) and 0.251 (inactive),-0.0607 and 0.117,0.319 and -0.662,-0.233 (inactive) and -0.884 (inactive),0.116 and -0.551,-1.47 (inactive) and -1.79 (inactive),-0.567 (inactive) and -0.911 (inactive),-0.364 (inactive) and -0.704 (inactive),0.225 (inactive) and -0.0818 (inactive),-0.0329 (inactive) and -0.774 (inactive),0.375 (inactive) and -0.241 (inactive),0.333 (inactive) and -0.405 (inactive),-0.535 and 0.0681,0.0697 and -0.152
